Among the data in paper PMC10668032, “Altered binding affinity of SIX1-Q177R correlates with enhanced WNT5A and WNT pathway effector expression in Wilms tumor” are binding signal values, retold here.

Whole data set: some 33,000 sequences, median “e-score” near -0.053, cut for the highest 2% near 0.38. The sample as a whole holds a higher share of the highest values than the screen did.

The test has as its target T1, SIX1 homeodomain (reference allele) (human, UniProt Q15475 108-198).
T1 sequence: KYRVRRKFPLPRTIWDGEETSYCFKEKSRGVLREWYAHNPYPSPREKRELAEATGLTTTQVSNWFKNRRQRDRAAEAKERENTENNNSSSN
Put plainly: universal protein binding microarray; Universal all-10-mer PBM (8x60K, AMADID 030236), 300 nM GST-tagged protein, Alexa Fluor 488 anti-GST; buffer, salt, pH and temperature not stated (as in Berger); high values mean tight binding. The following applies: protein: ivt; tags: N-terminal GST; dsDNA, one strand shown. Put shortly: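 GST-tagged homeodomains were made by in vitro transcription/translation and quantified by anti-GST western blot against a recombinant GST standard curve. They were applied in duplicate at 300 nM final concentration to universal 'all 10-mer' protein binding microarrays (8×60K format). Binding was quantified as 8-mer E-scores with the Universal PBM Analysis Suite.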
As for GGAATACC, the binding signal was 0.295 ± 0.024 E-score.
The same measure for GGATGGTA: 0.214 ± 0.0386 E-score; for GTATATAC: 0.316 ± 0.0323 E-score.
The same measure for AGCATATA: 0.239 ± 0.0331 E-score.
The same measure for CTGGATCC: 0.351 ± 0.0527 E-score; for ATAGCAGG: 0.29151 ± 0.000127 E-score.
GATACATC: the binding signal worked out at 0.4297 ± 0.000849 E-score.
The same measure for AGCCATCG: 0.173 ± 0.0382 E-score; for GTATACGA: 0.308 ± 0.0266 E-score.
The same measure for ATATCCCA: 0.418 ± 0.0119 E-score.
For TATAGCGA, the binding signal is 0.164 ± 0.0391 E-score.
The same measure for GTATAAAC: 0.185 ± 0.0191 E-score.
The same measure for AAAATGAT: 0.187 ± 0.101 E-score; for GGGTGAGA: 0.172 ± 0.0545 E-score.
As for TAAACTGA, the binding signal was 0.158 ± 0.0427 E-score.
As to CGACAGAA, the binding signal was 0.153 ± 0.115 E-score.
The same measure for CCGCGGTA: 0.194 ± 0.102 E-score; for AAGCGTAT: 0.231 ± 0.0511 E-score; for GTATACCA: 0.364 ± 0.00595 E-score.
With AAATGATA, the binding signal was determined as 0.415 ± 0.0488 E-score.
The same measure for CCAGATCG: 0.292 ± 0.0492 E-score.
The same measure for CCGTATTC: 0.177 ± 0.00726 E-score; for AGGATCAC: 0.435 ± 0.0114 E-score.
The same measure for AGGGTATA: 0.407 ± 0.0114 E-score.
As for ATAGTACG, the binding signal amounted to 0.209 ± 0.0147 E-score.
Regarding ATATGAAT, the binding signal came to 0.19 ± 0.0448 E-score.
The same measure for ATCCCGGG: 0.345 ± 0.0141 E-score; for CGTATAAC: 0.204 ± 0.0505 E-score.
For AGATATTC, the binding signal was 0.219 ± 0.06 E-score.
The same measure for CTTGGATC: 0.295 ± 0.0145 E-score; for CAGTGAGA: 0.16 ± 0.032 E-score; for GTGTCATA: 0.369 ± 0.0321 E-score.
The same measure for AGGGGGTA: 0.294 ± 0.0383 E-score.
The same measure for CACACCTC: 0.267 ± 0.0486 E-score; for GATCACGC: 0.317 ± 0.0237 E-score; for AGTATACA: 0.294 ± 0.0103 E-score.
In the case of TCGCGACA, the binding signal came out at 0.193 ± 0.0437 E-score.
The same measure for TAAGTATA: 0.218 ± 0.0666 E-score; for AGTACGAT: 0.248 ± 0.0454 E-score; for GGTGGATA: 0.362 E-score.
With CGAGATGA, the binding signal was determined as 0.187 ± 0.0163 E-score.
The same measure for CTATCGAA: 0.228 ± 0.0495 E-score.
The same measure for ACACCCCC: 0.3856 ± 0.00209 E-score; for AGAACACC: 0.179 ± 0.0208 E-score.
As for CAGTATCG, the binding signal turned out to be 0.4353 ± 0.00267 E-score.
The same measure for TATTCTCA: 0.19 ± 0.0783 E-score; for GATCATGC: 0.242 ± 0.0641 E-score.
Turning to GCAAGATA, the binding signal was 0.17 ± 0.0455 E-score.
In the case of ATCAGATC, the binding signal was 0.394 ± 0.0295 E-score.
The same measure for ATCAGCTG: 0.154 ± 0.0485 E-score; for AAGATCAC: 0.239 ± 0.0239 E-score.
For AATATCCT, the binding signal is 0.282 ± 0.0516 E-score.
The same measure for GTTCGATA: 0.324 ± 0.0131 E-score; for GATCTTGA: 0.269 ± 0.0237 E-score.
The same measure for ATCAATGC: 0.163 ± 0.0171 E-score; for ATTATCTC: 0.203 ± 0.126 E-score.
Regarding ATCGTCTG, the binding signal amounted to 0.162 ± 0.0451 E-score.
The same measure for CACATATA: 0.165 ± 0.0792 E-score.
The same measure for GATAGTAA: 0.221 ± 0.00274 E-score; for AGATGGAT: 0.328 ± 0.00364 E-score.
The same measure for CTATATTA: 0.152 ± 0.0427 E-score; for ATCGGTGA: 0.232 ± 0.0224 E-score; for CATTGATC: 0.265 ± 0.000601 E-score.
For the sequence GCATCCGA, the binding signal turned out to be 0.203 ± 0.0461 E-score.
GATCCTCA: the binding signal came out at 0.295 ± 0.0129 E-score.
The same measure for GGTGTTAA: 0.301 ± 0.0173 E-score; for ATATTATA: 0.333 ± 0.0863 E-score; for AGCGATCG: 0.211 ± 0.0392 E-score.
The same measure for GTATCTTA: 0.312 ± 0.0466 E-score; for ACACCCCA: 0.365 ± 0.0445 E-score.
The same measure for GGGTGTAA: 0.334 ± 0.00878 E-score.
In the case of ACTCCATC, the binding signal came out at 0.162 ± 0.00629 E-score.
With TACCAGTA, the binding signal was found to be 0.201 ± 0.0209 E-score.
The same measure for AATATCTC: 0.274 ± 0.0766 E-score; for ACGTATTC: 0.234 ± 0.0548 E-score.
The same measure for GAGTATCC: 0.4205 ± 0.00087 E-score.
The same measure for GGGTATTA: 0.393 ± 0.0546 E-score.
On to TCGTATCA, for which the binding signal worked out at 0.45 ± 0.0228 E-score.
On to ACAGTGGT, for which the binding signal came to 0.155 ± 0.0272 E-score.
The same measure for GACATATA: 0.226 ± 0.0783 E-score.
The same measure for CCGTATAG: 0.239 ± 0.00962 E-score; for ACCCATAT: 0.3794 ± 0.00238 E-score; for GAGATATC: 0.442 ± 0.0368 E-score.
The same measure for CGGGATTA: 0.263 ± 0.0233 E-score; for CGATACAC: 0.418 ± 0.0108 E-score.
With GATAATGA, the binding signal is 0.174 ± 0.0154 E-score.
The same measure for CGTATCTC: 0.378 ± 0.00747 E-score; for ATAATATC: 0.358 ± 0.0729 E-score; for CGGATACG: 0.38745 ± 0.000205 E-score.
Consider ACACCGCG, for which the binding signal was found to be 0.283 ± 0.0738 E-score.
Consider GCTATACC, for which the binding signal was found to be 0.284 ± 0.0448 E-score.
The same measure for ATCAGGAG: 0.188 ± 0.0305 E-score.
For the sequence CGGATACA, the binding signal turned out to be 0.446 ± 0.0132 E-score.
The same measure for ATATCGTG: 0.376 ± 0.0365 E-score; for ATCAATTA: 0.229 ± 0.0261 E-score.
The same measure for TATACTGA: 0.239 ± 0.00916 E-score.
Consider TGATCCCA, for which the binding signal stood at 0.3763 ± 0.00132 E-score.
TGAGATCA: the binding signal was 0.33 ± 0.0117 E-score.
The same measure for AGGATATA: 0.346 ± 0.0479 E-score.
As for CCATCTCA, the binding signal stood at 0.164 ± 0.00629 E-score.
Regarding ATACCGAT, the binding signal came out at 0.3532 ± 0.00127 E-score.
The same measure for TAGTGTGA: 0.184 ± 0.00834 E-score; for AGGTATGG: 0.177 ± 0.0177 E-score; for AATACCAT: 0.296 ± 0.0291 E-score.
The same measure for GAGTATCA: 0.47 ± 0.0248 E-score; for GATAATCC: 0.34 ± 0.0479 E-score; for GCACGATA: 0.325 ± 0.00783 E-score.
Regarding GATACGTA, the binding signal was 0.4288 ± 0.00319 E-score.
As to AATATCAT, the binding signal worked out at 0.381 ± 0.0478 E-score.
The same measure for ATCTGACC: 0.282 ± 0.0195 E-score; for CCGGATCC: 0.424 ± 0.034 E-score.
